Test results reported in PubChem BioAssay (NCI).
The panel holds about 83,000 compounds, 20% with a hit somewhere; the sample as a whole holds those more often.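 48-hour exposure, single concentration, 96-well plates; percent growth endpoint where 0 means no net growth. Active: below 10.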 Values without a mark were called inactive. Active and inactive are the calls of the source.

Tests used:
Assay in all cases: NCI-60 one-dose screen, 48 h (100 = growth as untreated, 0 = no growth, -100 = all killed)
HCT-15 colon = conditions: 10 µM unless noted
HT29 colon = conditions: 10 µM unless noted
SNB-75 CNS = conditions: 10 µM unless noted
SNB-19 CNS = conditions: 10 µM unless noted
U251 CNS = conditions: 10 µM unless noted
PC-3 prostate = conditions: 10 µM unless noted
SK-MEL-5 melanoma = conditions: 10 µM unless noted
UACC-62 melanoma = conditions: 10 µM unless noted
LOX IMVI melanoma = conditions: 10 µM
SK-MEL-28 melanoma = conditions: 10 µM unless noted

Compound | growth (HCT-15 colon) | growth (HT29 colon) | growth (SNB-75 CNS) | growth (SNB-19 CNS) | growth (U251 CNS) | growth (PC-3 prostate) | growth (SK-MEL-5 melanoma) | growth (UACC-62 melanoma) | growth (LOX IMVI melanoma) | growth (SK-MEL-28 melanoma)
Cc1cc(C)cc(OCC(=O)O)c1 | 94.4% | 119% | 94.8% | 97.1% | 103% | 104% | 110% | 98.5% | 98.7% | 107%
CCOC(=O)c1ccc(NC(=O)Nc2nccs2)cc1 | 4.65% (active) | -25.6% (active) | 61.5% | 11.6% | 12.5% | 22.8% | -67.3% (active) | 31.8% | 11.9% | 40.9%
COc1cc(C(=O)NC(=S)NCc2ccncc2)cc(OC)c1OC | 95.5% | 89.2% | 92.5% | 106% | 98.7% | 95.9% | 90.3% | 99.3% | 97.7% | 102%
CCCC(OC(C)=O)c1ccc2c(c1)OCO2 (stereo not given) | 115% | 103% | 96.9% | 105% | 96% | 102% | 102% | 102% | 103% | 106%
COc1cc(-c2ccc(NC(=O)CC(C)=O)c(OC)c2)ccc1NC(=O)CC(C)=O | 96.7% | 107% | 82.2% | 101% | 89.6% | 95.1% | 98.1% | 102% | 96.7% | 111%
CC(C)(C)NCCC(O)c1cc(C(F)(F)F)nc2c(C(F)(F)F)cccc12 (stereo not given) | 79.2% | 66.5% | 78.2% | 87.2% | 54.3% | 55.3% | 81.8% | 74.7% | 1.78% (active) | 117%
CCOC(=N)CC(=O)Nc1cccc(C)c1Cl | 100% | 116% | 86% | 109% | 103% | 93.6% | 94.9% | 93.9% | 93% | 105%
CC(=O)c1ccc(C)cc1 | 113% | 111% | 90.1% | 109% | 108% | 106% | 105% | 105% | 108% | 104%
CS(=O)(=O)c1ccc(/C=C\C(=O)O)cc1 | 96.1% | 104% | 80.2% | 102% | 104% | 98.1% | 99.5% | 111% | 98% | 105%
S=C(Sc1ccc(Cl)cc1)Sc1ccc(Cl)cc1 | 3.17% (active) | 4.96% (active) | 46% | 83.9% | -43% (active) | 9.49% (active) | 65.9% | -47% (active) | -100% (active) | -64.2% (active)
O=Cc1c(O)c2ccccc2[nH]c1=O | 95.2% | 116% | 77.9% | 104% | 94.3% | 94.4% | 95.1% | 87.9% | 98.5% | 107%
CC(=O)O[C@H]1CC[C@]2(C)C3=C(C(=O)C[C@H]2C1(C)C)[C@]1(C)CC[C@H]([C@H](C)CCC(=O)O)[C@@]1(C)CC3=O | 95.5% | 89.7% | 91.7% | 108% | 101% | 92.4% | 102% | 106% | 98.1% | 105%
S=c1nc2[nH]c3ccccc3c2n[nH]1 | 97.3% | 98.6% | 103% | 83.3% | 105% | 82.3% | 90.1% | 87.1% | 89.6% | 91.7%
COc1ccc2c(c1)Nc1ccccc1S2 | 104% | 104% | 108% | 110% | 97.2% | 97.9% | 101% | 96.2% | 113% | 114%
CN(C)c1ccc2nc3ccc(=[N+](C)C)cc-3oc2c1 | 33.3% | 33.2% | 71.3% | 14.2% | -29.1% (active) | 11.4% | 23.5% | 39.5% | 12.2% | 66.6%
O=C1C=C(c2ccccc2)C(O)(c2ccccc2)C1 (stereo not given) | 132% | 97.8% | 77.6% | 135% | 106% | 92.8% | 106% | 92.3% | 93.6% | 108%
COc1cc(N)c2ncccc2c1Cl | 90.5% | 91.1% | 99.8% | 98.8% | 101% | 93.3% | 96.4% | 86.7% | 104% | 121%
Cn1c(=O)c2nc3c(=O)n(C)c(=O)n(C)c3nc2n(C)c1=O | 109% | 109% | 92.4% | 92.3% | 103% | 97.4% | 106% | 94.4% | 105% | 122%
NC(=O)NCCO | 109% | 100% | 105% | 104% | 92.5% | 94.5% | 98% | 95.5% | 97.7% | 113%
O=c1nc(Nc2cccc(Cl)c2)oc2cc(Cl)oc(=O)c12 | 83.4% | 85.5% | 67.2% | 94.3% | 79.6% | 61.8% | 106% | 78.7% | 73.5% | 85.5%
Cc1[nH]c(=S)[nH]c(=O)c1C | 99.4% | 104% | 93.4% | 103% | 92.4% | 102% | 100% | 105% | 104% | 110%
COC1OC(C(O)C(O)CO)C(O)C(O)C1O (stereo not given) | 99.1% | 100% | 95.6% | 105% | 98.9% | 95.6% | 107% | 102% | 102% | 101%
Cc1ccc([N+](=O)[O-])c(C)n1 | 97.9% | 108% | 77.8% | 105% | 102% | 89.7% | 114% | 107% | 103% | 99.6%
C=CC(C)C(C)(C)O (stereo not given) | 104% | 101% | 101% | 109% | 103% | 100% | 107% | 102% | 99.2% | 113%
NC(=S)c1c(N)n(C2OC(CO)C(O)C2O)c2ncnc(N)c12 (stereo not given) | 3.4% (active) | 5.09% (active) | -8.18% (active) | 14.9% | 17.3% | -10.1% (active) | -77.5% (active) | -73.7% (active) | -3.22% (active) | -46.8% (active)
CCOC(=O)CNC | 99.1% | 117% | 83.4% | 100% | 89.4% | 93.9% | 101% | 94.8% | 95.6% | 105%
Oc1cc2ccccc2c(-c2c(O)c(O)cc3ccccc23)c1O | 28.2% | 45.3% | 41.5% | 41.5% | 33.9% | 14.7% | 33.4% | 27.9% | 14.5% | 53.2%
Cc1cc(Cl)cc(Cc2cc(Cl)cc(C)c2O)c1O | 12.4% | 98.1% | 19.3% | 17.3% | 8.37% (active) | -7.63% (active) | 6.88% (active) | 16.1% | 5.44% (active) | 22.6%
CC(C)N1CC(=O)N2CSCC2C1=O (stereo not given) | 105% | 119% | 99.3% | 121% | 105% | 101% | 104% | 104% | 98.9% | 111%
